What all share (experiment): NCI-60 one-dose screen, 48 h (100 = growth as untreated, 0 = no growth, -100 = all killed)
Common to all, as to conditions: 10 µM unless noted

Test [1] relates to HCT-15 colon.
Test [2] concerns HT29 colon.
For test [3], the system named is SNB-75 CNS.
For test [4], the system named is SNB-19 CNS.
In test [5] the test system is U251 CNS.
Test [6] deals with PC-3 prostate.
In test [7] the test system is SK-MEL-5 melanoma.
For test [8], the system named is UACC-62 melanoma.
The test system of test [9] is LOX IMVI melanoma.
In test [10] the test system is SK-MEL-28 melanoma.
Test [11] has as its system SK-MEL-2 melanoma.
Test [12] deals with EKVX NSCLC.
The subject of test [13] is SN12C renal.
In test [14] the test system is UO-31 renal.
The test system of test [15] is TK-10 renal.
For test [16], the system named is ACHN renal.
Test [17] deals with CAKI-1 renal.
Test [18] relates to A498 renal.
The subject of test [19] is CCRF-CEM leukemia.
For test [20], the system named is MOLT-4 leukemia.

Results on seven compounds are retold here after PubChem BioAssay (NCI).

The structures appear in SMILES notation. Where “and” joins values, the source holds several entries; their conditions need not be identical. Identical values can stand only once. The panel holds about 83,000 compounds, 20% with a hit somewhere; the sample as a whole holds those more often.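 Testing used 96-well plates and a 48-hour single-concentration exposure. Example: -40 means 40% of the starting cells died.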 Calls of active or inactive are those of the source. How the source made its calls: active means growth percent below 10; inactive means the rest.

As to `Clc1ccc(Nc2nc(Nc3ccc(Cl)cc3)nc(Nc3ccc(-c4cc(-c5cccc(Cl)c5)on4)cc3)n2)cc1`, the growth in test [1] was 89.8% (inactive); in test [2], 105% (inactive); in [3], 99.4% (inactive); in [4], 101% (inactive); in [5] it was 79% (inactive); in test [6] it was 86.7% (inactive). In addition, the growth is 88% (inactive) in test [7]; 105% (inactive) in test [8]; 79.4% (inactive) in test [9]; 108% (inactive) in test [10]; 72.9% (inactive) in test [11]; 82.9% (inactive) in [12]. In addition, the growth in test [13] is 94.4% (inactive); in test [14] it was 90.1% (inactive); in [15], 155% (inactive); in test [16], 86.4% (inactive); in test [17], 85.4% (inactive); in test [18] it was 99.9% (inactive). Besides, the growth in test [19] is 61% (inactive); in test [20], 7.82% (active).

Regarding `CCCCCC#CC1OC23CCCCC2C(C#N)(C(=N)O3)C1(C#N)C#N` (stereo not given), the growth in [1] was 102% (inactive); in [2], 88% (inactive); in test [3] it was 88.5% (inactive); in [4], 95% (inactive); in test [5] it was 96.4% (inactive); in [6], 81% (inactive). Also, the growth in [7] is 96.7% (inactive); in test [8] it was 83.1% (inactive); in [9], 89.7% (inactive); in test [10] it was 109% (inactive); in test [11], 93% (inactive); in [12], 97.1% (inactive). Also, the growth in test [13] was 93% (inactive); in test [14], 97.1% (inactive); in [15], 108% (inactive); in [16], 102% (inactive); in [17], 101% (inactive); in test [18], 93.6% (inactive). For the same compound, the growth is 88.4% (inactive) in test [19] and 99.9% (inactive) in test [20].

On to `COc1cc2ncnc(Nc3ccc(F)c(Cl)c3)c2cc1OCC(=O)N1CCCCC1`, for which the growth in test [1] was 86.1% (inactive); in test [2], 77.1% (inactive); in test [3], 87.7% (inactive); in test [4], 91.8% (inactive); in [5] it was 96.9% (inactive); in test [6], 84.6% (inactive). Besides, the growth in test [7] is 90.4% (inactive); in test [8], 91.7% (inactive); in test [9], 87.4% (inactive); in test [10], 99.2% (inactive); in [11] it was 88.1% (inactive); in test [12] it was 63.5% (inactive). The growth in [13] was 76.4% (inactive); in [14] it was 43.5% (inactive); in [15], 23.9% (inactive); in [16] it was 32.2% (inactive); in test [17], 44.5% (inactive); in test [18], 43.5% (inactive). Moreover, the growth in test [19] was 94.2% (inactive); in test [20] it was 73.8% (inactive).

As to `C=C(CNCCc1ccc(O)cc1)[C@@H]1CC[C@]2(CO)CC[C@]3(C)[C@H](CC[C@@H]4[C@@]5(C)CCC(NCCc6ccc(O)cc6)C(C)(C)[C@@H]5CC[C@]43C)[C@@H]12` (stereo not given in full), the growth in [1] was -86.9% (active); in test [2], -87.7% (active); in [3], -87.3% (active); in test [4], -85.4% (active); in [5] it was -88.4% (active); in [6], -75.6% (active). In addition, the growth in test [7] is -93.5% (active); in test [8] it was -88% (active); in [9] it was -86.3% (active); in test [10] it was -87.6% (active); in test [11], -84.2% (active); in [12], -85.7% (active). The growth was -85.1% (active) in [13]; -93.7% (active) in test [14]; -92.6% (active) in [15]; -98.9% (active) in test [16]; -57.7% (active) in [17]; -96.6% (active) in test [18]. The growth is -43.1% (active) in [19] and -49.1% (active) in test [20].

Take `COC1/C=C/OC2(C)Oc3c(C)c(O)c4c(O)c(c(C=NOC(c5ccccc5)c5ccccc5)c(O)c4c3C2=O)NC(=O)/C(C)=C/C=C/C(C)C(O)C(C)C(O)C(C)C(OC(C)=O)C1C` (stereo not given): the growth in test [1] was 13.2% (inactive); in [2] it was -12.1% (active); in test [3] it was 17.2% (inactive); in [4], 30.8% (inactive); in test [5] it was 10.4% (inactive); in test [6], 9.81% (active). Also, the growth in test [7] was 6.07% (active); in test [8] it was -4.64% (active); in test [9], 0.468% (active); in [10] it was -7.28% (active); in test [11] it was -24.9% (active); in [12], 20.4% (inactive). Also, the growth in [13] is 17.3% (inactive); in [14] it was 27.2% (inactive); in [15] it was 30.9% (inactive); in test [16], 20.3% (inactive); in test [17] it was 14% (inactive); in test [18], 58.5% (inactive). Also, the growth was 13.5% (inactive) in [19] and 5.43% (active) in test [20].

Regarding `CCC(=O)Oc1cc(Cl)c(Cl)cc1Cl`, the growth in test [1] is 103% (inactive); in [2], 103% (inactive); in [3] it was 89.6% (inactive); in [4], 113% (inactive); in [5] it was 98.1% (inactive); in [6], 96.4% (inactive). The growth in test [7] was 105% (inactive); in test [8], 108% (inactive); in test [9], 105% (inactive); in [10], 104% (inactive); in [11] it was 103% (inactive); in [12] it was 102% (inactive). Further, the growth in test [13] is 97.9% (inactive); in [14], 95.3% (inactive); in test [15], 98.5% (inactive); in test [16], 101% (inactive); in [17], 99.2% (inactive); in [18], 83.3% (inactive). For the same compound, the growth in test [19] was 105% (inactive); in test [20], 111% (inactive).

`CN1CCN(CCCN2c3ccccc3Sc3ccc(Cl)cc32)CC1`: the growth in test [1] is 68.8% (inactive) and 80.8% (inactive); in test [2], 25.2% (inactive) and 35.9% (inactive); in [3], 45.2% (inactive) and 57.4% (inactive); in [4] it was 89.7% (inactive) and 91.4% (inactive); in [5] it was 54.6% (inactive) and 68% (inactive); in [6], 56.2% (inactive) and 53.6% (inactive). Further, the growth in test [7] was 17.6% (inactive) and 62.1% (inactive); in test [8] it was 33.1% (inactive); in test [9], 54.4% (inactive) and 71.8% (inactive); in [10], -18.1% (active) and 67.7% (inactive); in test [11], 106% (inactive); in test [12], 75% (inactive) and 77.4% (inactive). For the same compound, the growth in test [13] was 64% (inactive) and 76.7% (inactive); in [14] it was 54.5% (inactive); in [15], 74.9% (inactive) and 85.8% (inactive); in test [16] it was 62.9% (inactive) and 85.2% (inactive); in test [17], 55.2% (inactive) and 60.7% (inactive); in test [18], 82.2% (inactive) and 79.4% (inactive). Moreover, the growth in test [19] is 80.1% (inactive) and 75.9% (inactive); in test [20], 70.3% (inactive) and 73.9% (inactive).
